Source: PubChem BioAssay
DAX1 inh-1: NR0B1 (DAX1) inhibition; P51843; HEK293 Gal4-DAX1 luciferase reporter, luminescence; inhibition, % at 6.75 µM; 340,000 compounds, 0.99% hits; AID 504766;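 active = inhibition above the mean over all tested compounds plus 3 SD, cut at about 4.2% in these data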;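 note: inhibition shows as a rise in luminescence from relieved DAX1 repression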
ssDAF12 agonist: S. stercoralis DAF-12 activation, primary screen; HEK293 ssDAF-12/GRIP1 lit1-tk-luc reporter, luminescence; % of 3 µM dafachronic acid response; activation, % at 6.8 µM; 370,000 compounds, 1% hits;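 active = activation above the mean over all tested compounds plus 3 SD, cut at about 0.9% in these data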
hcDAF-12 act: activates DAF-12 receptor from parasite H. contortus | 370,000 compounds, 1.4% hits | activation, % at 6.8 µM | AID 652067 | HEK293 hcDAF-12 lit1-tk-luc reporter, luminescence; 0% DMSO, 100% Δ7-dafachronic acid;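 active = activation above the mean of all tested compounds plus 3 SD, cut at about 5.5% in these data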
DAX1 inh-2: DAX1 (NR0B1) inhibition, primary screen. HEK293T StAR-luciferase reporter, SF-1/DAX-1 repression relief. inhibition, % at 6.8 µM. 370,000 compounds, 1.1% hits;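 active = inhibition above the mean over all tested compounds plus 3 SD, cut at about 3.6% in these data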;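 note: higher inhibition means more luminescence from relief of DAX-1 repression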
AHR activator: activators of human aryl hydrocarbon receptor | P35869 | AHR-responsive luciferase reporter cells, luminescence | activation, % at 5 µM | 320,000 compounds, 2.5% hits; in the data active = activation above about 47%
Target sequence (P35869 whole entry, looked up): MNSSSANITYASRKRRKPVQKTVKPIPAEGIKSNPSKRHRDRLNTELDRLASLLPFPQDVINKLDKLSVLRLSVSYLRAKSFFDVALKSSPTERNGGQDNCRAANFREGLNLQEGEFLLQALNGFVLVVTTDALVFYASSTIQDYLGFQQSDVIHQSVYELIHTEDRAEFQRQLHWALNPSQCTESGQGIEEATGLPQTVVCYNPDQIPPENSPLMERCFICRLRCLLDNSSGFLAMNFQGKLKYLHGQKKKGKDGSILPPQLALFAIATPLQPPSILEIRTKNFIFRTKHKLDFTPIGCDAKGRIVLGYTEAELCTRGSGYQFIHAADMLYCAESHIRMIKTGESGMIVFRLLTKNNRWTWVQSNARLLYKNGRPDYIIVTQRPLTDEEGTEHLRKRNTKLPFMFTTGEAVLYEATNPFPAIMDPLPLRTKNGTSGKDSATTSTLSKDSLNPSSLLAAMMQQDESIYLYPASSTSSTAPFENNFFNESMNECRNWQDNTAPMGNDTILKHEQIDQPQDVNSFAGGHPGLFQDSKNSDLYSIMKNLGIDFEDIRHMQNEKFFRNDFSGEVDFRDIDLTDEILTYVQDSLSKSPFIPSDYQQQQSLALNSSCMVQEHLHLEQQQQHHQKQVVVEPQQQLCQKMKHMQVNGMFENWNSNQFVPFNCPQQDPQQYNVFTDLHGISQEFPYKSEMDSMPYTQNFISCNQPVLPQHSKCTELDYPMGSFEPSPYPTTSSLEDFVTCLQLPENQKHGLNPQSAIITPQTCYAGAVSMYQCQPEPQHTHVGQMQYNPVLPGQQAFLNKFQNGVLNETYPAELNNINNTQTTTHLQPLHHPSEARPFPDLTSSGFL
hgDAF12 agonist: hgDAF-12 agonism, primary luciferase screen. HEK293 GAL4-hgDAF12 UAS-luciferase reporter, agonist luminescence; normalized to butyrate control. activation, % at 6.8 µM. 370,000 compounds, 1.8% hits;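 active = activation above a cutoff set at the mean of all screened compounds plus 3 SD, cut at about 10% in these data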
Large screens that a line does not name were inactive. Rows were chosen to be rich in hits. Some 5.7% of all compounds tested hit in one or more screens of this group.

CC1CCCC(NC(=O)COC(=O)c2cccs2)C1C (configuration not stated)	none
CCOC(=O)CN1C(=O)/C(=C/c2ccccc2Br)Oc2ccccc21	hcDAF-12 act 5.6
Cc1ccc(N/C=C/C(=O)c2ccc(C)cc2)cc1	hgDAF12 agonist 12.7
Nc1nnn(CC(=O)N/N=C/c2ccc(Cl)cc2Cl)n1	none
Cc1ccc(C(=O)NNC(=S)Nc2cccc3ccccc23)s1	ssDAF12 agonist 1.2, hcDAF-12 act 6.3
CCCc1[nH]n(-c2nc3ccccc3s2)c(=O)c1C=NCC(C)C	none
Cc1cccc(OC(=O)NCCOC(=O)N(O)c2ccc(Cl)cc2)c1	AHR activator 53
Cc1cccc(C)c1NCc1n[nH]c(=S)n1-c1ccccc1	DAX1 inh-1 4.7
Cn1cnc(S(=O)(=O)Nc2ccc(C(F)(F)F)cc2)c1	none
Cc1cccc(-n2nc(C)c3c(C(=O)O)cc(-c4cccs4)nc32)c1	DAX1 inh-1 4.6
CCOc1cc(C(=O)Nc2cc(C)on2)cc(OCC)c1OCC	AHR activator 64
COCCN(Cc1cc2cc3c(cc2nc1Cl)OCO3)C(=O)c1ccc(C)cc1	none
O=C(CN1C(=O)NC2(CCCCCC2)C1=O)NCc1ccccc1Cl	none
CCOC(=O)c1sc2nc(N3CCOCC3)c3c(c2c1N)CC(C(C)C)OC3 (configuration not stated)	none
COc1ccc2c(c1)cc(C(=O)O)n2C	none
Cc1ccc(C(=O)c2coc3c2C(=O)C(=O)c2ccccc2-3)cc1	AHR activator 50.0
CCNc1sc(C(=O)c2cccs2)c(N)c1C#N	none
CN(C)N1C(N)=C(C#N)C(c2ccccc2)C2=C1CC(C)(C)CC2=O (configuration not stated)	none
OCCC1CN(Cc2cccc3c2OCO3)CCN1C1CCCC1 (configuration not stated)	none
COC(=O)[C@]12C[C@H](CC(=O)NCCCN3CCCC3=O)C(=O)N(Cc3ccccc3)C1=C[C@H](COCc1ccccc1)O[C@@H]2C	none (no result: DAX1 inh-1, AHR activator)
CCOc1cc(-c2ccc(N)c(OCC)c2)ccc1N	AHR activator 49.8
O=C(CC1Nc2ccccc2NC1=O)c1ccccc1 (configuration not stated)	AHR activator 77.9 (no result: DAX1 inh-1, ssDAF12 agonist, hcDAF-12 act, DAX1 inh-2, hgDAF12 agonist)
O=C(CC(c1ccc(F)cc1)c1ccco1)Nc1nccs1 (configuration not stated)	ssDAF12 agonist 2.1
c1ccc2c(c1)Nc1cc3ccccc3cc1O2	ssDAF12 agonist 0.9 (no result: AHR activator)
Cc1ccc(C(=O)NCc2ccc(F)cc2)s1	none
CN1CCc2c(sc3c2c(=O)n(-c2ccc(Cl)cc2)c2nncn32)C1	none
CCC(=O)Nc1cccc2cccnc12	none
Cc1cc(NS(=O)(=O)c2ccc(NC(=O)/C=C/c3ccc(Br)cc3)cc2)no1	DAX1 inh-2 4.5
C/C(=C\c1ccccc1)C(=O)Nc1cc(C)on1	hgDAF12 agonist 11
COc1nnc(-c2ccc(N3CCCCC3)c(N)c2)c2ccccc12	AHR activator 64
O=C(c1cc(-c2ccc(F)cc2)on1)N1CCCC1	hgDAF12 agonist 13.1
COc1cc(CN2CCCC(CO)(Cc3ccccc3C)C2)cc2c1OCO2 (configuration not stated)	none
Cc1ccc(N=C2NC(=O)S/C2=C\c2ccco2)cc1	none
C/C(=N\NC(N)=S)c1ccc2c(c1)OCCO2	none
CCC1CCc2c(sc(NC(=O)c3ccoc3C)c2C(N)=O)C1 (configuration not stated)	hcDAF-12 act 5.9
C=CCN(c1ccccc1C(=O)O)S(=O)(=O)/C=C/c1ccccc1	none
